Compound activity (PubChem BioAssay)
D3 ag – qHTS of D3 Dopamine Receptor Agonist: qHTS; D(3) dopamine receptor (Homo sapiens), P35462; D3R DiscoveRx beta-arrestin cells, luminescence, 90 min; max activation, %; 410,000 compounds, 0.58% hits; AID 652048, 2013; in the data active means max activation above about 30%; further: 0% is about no effect
Target sequence (P35462 whole entry, looked up): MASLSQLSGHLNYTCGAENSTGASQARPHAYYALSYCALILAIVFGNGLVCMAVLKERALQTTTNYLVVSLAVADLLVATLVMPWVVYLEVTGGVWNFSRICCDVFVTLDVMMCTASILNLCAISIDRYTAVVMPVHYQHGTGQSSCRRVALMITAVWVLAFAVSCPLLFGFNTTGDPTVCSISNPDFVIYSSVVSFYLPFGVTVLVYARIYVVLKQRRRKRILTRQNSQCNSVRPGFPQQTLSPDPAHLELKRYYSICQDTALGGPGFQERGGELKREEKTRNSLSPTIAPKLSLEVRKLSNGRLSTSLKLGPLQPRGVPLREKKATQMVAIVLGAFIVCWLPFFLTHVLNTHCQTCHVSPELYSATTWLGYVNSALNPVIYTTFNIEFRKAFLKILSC
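Cells at 1500/well, incubated overnight, then treated with pinned compounds (dopamine as control) for 90 min at 37 degrees C. DiscoveRx reagent added for 30 - 60 minutes at room temperature; luminescence read.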
Nrf2 ARE act – qHTS of Nrf2 Activators; AREc32 ARE-luciferase reporter (MCF7-derived line), luminescence, 24 h; Potency, µM (doses to about 46.1 µM), without a hit: at the highest dose activation, most hits filed as activators; 410,000 compounds, 0.31% hits; AID 624171, 2012; further: potency means the concentration at half of the fitted maximal effect; % of control where 0% means no effect; nearly all actives have a fitted effect of over 65% in size
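Reporter line AREc32 (ARE-Fluc), seeded overnight in OPTI-MEM with 5% FBS; compound pin-transferred, 24 hr at 37 deg C, 5% CO2; luminescent read-out.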
GRP78 ERSR act – qHTS for Inducers of the Endoplasmic Reticulum Stress Response (ERSR) in Human Glioma: qHTS; 420,000 compounds, 0.02% hits; Potency, µM, for inactives: at the highest dose activation, most hits filed as activators; U87-MG GRP78 promoter luciferase reporter, 16 h; AID 602332, 2012; further: potency means the concentration at half of the fitted maximal effect; series mostly up to about 76 µM; % of control where 0% means no effect; nearly all actives have a fitted effect of over 35% in size
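Stably transfected U87-MG human glioma cells carrying a GRP78-based luminescent sensor were seeded at 1000 cells/well, pin-dosed with compounds and incubated 16 h. Luciferase reagent was then added, and end-point luminescence was read after 10 min at room temperature.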
DRD3 antagonist – qHTS of D3 Dopamine Receptor Antagonist: qHTS | D3R cells, DiscoveRx beta-arrestin luminescence, antagonist mode; stronger effect = lower value | max response, negative = inhibition, % | 360,000 compounds, 2.5% hits; in the data active means max response below about -50%; inconclusive means no clear call, values can overlap the other calls; further: on the % scale 0 is the no-effect control and ±100 the full control effect
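Cells plated overnight at 1500 cells/well, then exposed to library compounds with dopamine controls for 90 minutes at 37 degrees C. DiscoveRx reagent added for 30–60 minutes at room temperature; luminescence read, quantitative HTS format.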
The depositor's hits bear a star. Rows were chosen to be rich in hits. Some 3% of all compounds tested hit in one or more screens of this group. Unless noted, the call rests on the fitted dose curve; in most records, active means well fitted curve in the direction sought with a large enough effect; inconclusive means small, poorly fitted or top-dose-only effect, or another doubt; inactive means no such curve, though single readings can be large; an effect the other way counts as inactive or inconclusive.

`O=C(Nc1cccc2c(=O)cc(-c3nn[nH]n3)oc12)c1ccc(OCCCCc2ccccc2)cc1` gave D3 ag -10.5 and GRP78 ERSR act -3.4%.
`Cc1cc(NC(=O)C(Cl)c2ccccc2)no1` (centres undefined) gave D3 ag 12.4, Nrf2 ARE act 12.6µM*, GRP78 ERSR act 0.4% and DRD3 antagonist 16.8.
Screening O=C(Nc1ccc(Cl)cc1)c1ccc(CN2CCc3ccccc3C2)cc1 returned D3 ag -21.5, Nrf2 ARE act 4.6%, GRP78 ERSR act 3.3% and DRD3 antagonist -15.7.
N#C/C(=C/c1ccc(N2CCOCC2)o1)c1ccc(Br)cc1 was read as D3 ag -10.9, Nrf2 ARE act 11.2µM*, GRP78 ERSR act 7.7% and DRD3 antagonist -22.2.
`CN(C)CCCCOc1ccc(Br)cc1Cl` gave D3 ag -17.4, Nrf2 ARE act 2.7%, GRP78 ERSR act -0.1% and DRD3 antagonist -15.1.
For Cc1ccc(P(=O)(c2ccc(C)cc2)[C@@H](NC(c2ccccc2)c2ccccc2)c2ccccc2)cc1 the results were D3 ag -17.0, Nrf2 ARE act -1.0% and DRD3 antagonist -108.7*.
CCCCCCCC(=O)CC[C@@H]1[C@@H](C/C=C\CCCC(=O)OC(C)C)[C@@H](O)C[C@H]1O was read as D3 ag 22.1.
`CSCC[C@H](NC(=O)c1ccc(NC[C@@H](N)CS)cc1-c1ccccc1)C(=O)O` gave GRP78 ERSR act 2.0%.
`O=[N+]([O-])c1cc(C(F)(F)F)ccc1-n1nnc2ccccc21` gave D3 ag 7.6, Nrf2 ARE act 2.0%, GRP78 ERSR act -1.9% and DRD3 antagonist 5.8.
`Oc1ccc(/C=N/Nc2nc(N3CCCCCC3)nc(N3CCCCCC3)n2)c(O)c1` gave D3 ag 37.2*, Nrf2 ARE act -1.6%, GRP78 ERSR act -13.8% and DRD3 antagonist 55.1.
CC(C)(C)n1ncc2c(=O)n(Cc3cc(F)c(F)cc3Cl)cnc21 was read as GRP78 ERSR act -4.3%.
Screening c1ccc(CCC2Cc3ccccc3N2)cc1 (centres undefined) returned D3 ag 0.9, Nrf2 ARE act 0.3%, GRP78 ERSR act 1.2% and DRD3 antagonist -17.0.
For CN1CCN(C(=S)SCC(=O)N2CCCc3ccccc32)CC1 the results were D3 ag -50.1, Nrf2 ARE act 2.2%, GRP78 ERSR act -0.8% and DRD3 antagonist -60.5*.
`CCc1ccc(NC(=O)CSc2nnc(-c3ccccc3)n2C)cc1` gave GRP78 ERSR act -3.1%.
For O=C1c2ccccc2NC(c2cccc(F)c2)N1Cc1ccco1 (centres undefined) the results were D3 ag -25.0, Nrf2 ARE act 6.0%, GRP78 ERSR act -3.5% and DRD3 antagonist -61.0*.
Screening CN(C)c1ccc(/C=C2\C(Cl)=Cc3ccccc32)cc1 returned GRP78 ERSR act -0.4%.
c1ccc(CC[C@@H]2CC[C@@H](CCc3ccccc3)N2)cc1 was read as D3 ag -13.7, Nrf2 ARE act 2.5%, GRP78 ERSR act -1.3% and DRD3 antagonist -87.8*.
Screening C(=C1NCCN1)c1cccc2ccccc12 returned GRP78 ERSR act -2.8%.
`OC1OC[C@H](O)[C@H](O)[C@H]1O` (some centres undefined) gave GRP78 ERSR act -6.4%.
Screening CC(C)(C)n1nnnc1C(c1cccs1)N(Cc1cccnc1)Cc1ccccc1Cl (centres undefined) returned D3 ag -8.4, Nrf2 ARE act 2.3%, GRP78 ERSR act -0.4% and DRD3 antagonist -58.0*.
O=C(NCCN1CCN(c2ccccc2F)CC1)C1c2ccccc2C(=O)N2CCc3ccccc3C12 (centres undefined) was read as D3 ag -1.7, Nrf2 ARE act -0.1%, GRP78 ERSR act -3.7% and DRD3 antagonist -56.6*.
`O=[N+]([O-])c1cc(Br)c(Nc2ccccc2)c([N+](=O)[O-])c1` gave D3 ag -11.8, Nrf2 ARE act -3.5%, GRP78 ERSR act -11.8% and DRD3 antagonist inconclusive.
COc1ccc(C(CNC(=S)NCc2ccccc2)N2CCCC2)cc1 (centres undefined) was read as D3 ag -34.8, Nrf2 ARE act 0.2%, GRP78 ERSR act -0.8% and DRD3 antagonist -57.8*.
COc1cc(OC)c(OC)cc1CN1CCN(c2ccccc2OC)CC1 was read as D3 ag -31.6, Nrf2 ARE act -0.5%, GRP78 ERSR act -5.0% and DRD3 antagonist -66.4*.
`O=C(N/N=C/c1cc([N+](=O)[O-])ccc1O)c1ccncc1` gave D3 ag -6.8, Nrf2 ARE act -0.1%, GRP78 ERSR act -4.8% and DRD3 antagonist inconclusive.
CCc1cc2cc(C)cc(C)c2nc1SCC(=O)N1CCN(C(=O)c2ccco2)CC1 was read as D3 ag 18.1, Nrf2 ARE act 0.1%, GRP78 ERSR act -0.3% and DRD3 antagonist 36.3.
CC(C)CCNC(=O)c1ccc2c(c1)N(C)C(=O)c1ccccc1S2 was read as D3 ag -13.6, Nrf2 ARE act 0.4%, GRP78 ERSR act 0.9% and DRD3 antagonist -72.3*.
Screening COc1ccccc1N1CCN(CCN2C(=O)C3CCCN3C2=O)CC1 (centres undefined) returned D3 ag -34.4, Nrf2 ARE act 0.1%, GRP78 ERSR act -3.4% and DRD3 antagonist -59.2*.
Screening COc1ccc(CNC(=O)[C@H](C)NC(=O)C2CCN(C(=O)[C@@H](N)CCSC)CC2)cc1 returned D3 ag -5.2, Nrf2 ARE act -0.6%, GRP78 ERSR act -4.0% and DRD3 antagonist -6.0.
For Cc1ccc(S(=O)(=O)N2CCc3cc(C(=O)NCCc4ccccc4)ccc32)cc1 the results were D3 ag 63.9*, Nrf2 ARE act 0.1% and GRP78 ERSR act -1.2%.
CC(=O)Oc1ccc2c(c1)C(=O)CCCCCC(=O)O2 was read as D3 ag 0.0, Nrf2 ARE act 14.3%, GRP78 ERSR act -6.7% and DRD3 antagonist -70.0*.
O=C(Nc1ccc(-c2nc3c(ccc4ccccc43)o2)cc1)c1ccco1 was read as D3 ag 46.3*, Nrf2 ARE act 11.6%, GRP78 ERSR act 6.6% and DRD3 antagonist 59.0.
CCOc1cc(/C=C/C(=O)c2ccc(O)cc2)ccc1OCC(=O)N(C)C was read as D3 ag 1.2, Nrf2 ARE act inconclusive, GRP78 ERSR act 0.8% and DRD3 antagonist 5.1.
Screening CCC(=O)N1c2ccccc2CC1C(=O)NCc1ccc(N(C)C)cc1 (centres undefined) returned D3 ag -10.1, Nrf2 ARE act -0.6% and GRP78 ERSR act -3.9%.
For COc1ccc(-c2noc(CCC(=O)N3CCN(c4cccc(OC)c4)CC3)n2)cc1 the results were D3 ag 43.9*, Nrf2 ARE act 4.4%, GRP78 ERSR act 0.3% and DRD3 antagonist 102.5.
COc1ccc(NC(=O)C2CC(=O)N/C(=N/N=C/c3ccco3)S2)cc1 (centres undefined) was read as D3 ag -2.8, Nrf2 ARE act 2.51µM*, GRP78 ERSR act -2.4% and DRD3 antagonist -14.6.
